Out of some 310,000 compounds screened, about 14,000 (4.5%) showed an effect of 50% or more. The effect is printed as a negative number. The list comes from a sample in which strong results are over-represented; it also holds similar structures and randomly drawn compounds.
biological target: human ether-à-go-go-related gene (hERG) potassium channel (human, UniProt Q12809); test: primary screen, population patch clamp on CHO cells stably expressing hERG; higher = less effect of the substance
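Also: peak tail current of the secondary pulse compared with the same well before compound.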

Sequence of human ether-à-go-go-related gene (hERG) potassium channel (Q12809 whole entry, looked up): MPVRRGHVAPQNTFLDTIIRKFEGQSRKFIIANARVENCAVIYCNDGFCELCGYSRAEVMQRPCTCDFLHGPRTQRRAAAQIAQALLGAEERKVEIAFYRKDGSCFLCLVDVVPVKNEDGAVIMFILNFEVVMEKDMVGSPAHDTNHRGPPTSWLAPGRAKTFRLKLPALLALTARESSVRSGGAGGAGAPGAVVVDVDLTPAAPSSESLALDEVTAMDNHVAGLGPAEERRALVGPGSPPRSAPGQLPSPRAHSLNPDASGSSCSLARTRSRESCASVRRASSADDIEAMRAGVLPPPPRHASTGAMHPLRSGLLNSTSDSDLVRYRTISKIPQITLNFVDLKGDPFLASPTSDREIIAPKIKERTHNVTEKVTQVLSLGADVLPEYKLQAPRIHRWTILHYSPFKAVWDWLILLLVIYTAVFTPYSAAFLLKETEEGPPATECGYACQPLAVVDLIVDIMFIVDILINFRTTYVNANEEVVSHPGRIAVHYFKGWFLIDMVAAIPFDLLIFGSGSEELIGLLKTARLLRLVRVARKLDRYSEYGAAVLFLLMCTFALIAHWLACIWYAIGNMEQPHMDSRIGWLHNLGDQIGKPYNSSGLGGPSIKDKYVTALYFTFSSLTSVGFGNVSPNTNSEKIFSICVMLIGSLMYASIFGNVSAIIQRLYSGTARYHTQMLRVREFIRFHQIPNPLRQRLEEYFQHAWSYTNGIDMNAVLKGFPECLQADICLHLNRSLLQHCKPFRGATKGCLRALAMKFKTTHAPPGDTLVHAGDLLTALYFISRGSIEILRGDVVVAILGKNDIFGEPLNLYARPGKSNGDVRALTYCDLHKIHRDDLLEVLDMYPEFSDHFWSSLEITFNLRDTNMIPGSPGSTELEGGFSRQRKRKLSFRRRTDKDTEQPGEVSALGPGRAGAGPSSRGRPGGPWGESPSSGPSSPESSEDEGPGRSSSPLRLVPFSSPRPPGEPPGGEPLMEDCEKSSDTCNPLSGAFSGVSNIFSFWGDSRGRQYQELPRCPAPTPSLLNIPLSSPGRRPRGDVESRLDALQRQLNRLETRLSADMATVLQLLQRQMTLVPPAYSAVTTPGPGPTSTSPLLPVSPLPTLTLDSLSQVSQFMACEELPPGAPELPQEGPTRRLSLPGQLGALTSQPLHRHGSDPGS

Row | SMILES | hERG current change (%, negative = inhibition) at 10uM
1 | CCN(CC)CCNc1ccc(Cl)cc1[N+](=O)[O-].Cl | -61.6%
2 | OCc1nnc2c3ccccc3c(-c3ccccc3)nn12 | -4.77%
3 | Cc1cc(=O)[nH]c(SCC(=O)Nc2nc(-c3ccccc3)c(-c3ccccc3)o2)n1 | 3.76%
4 | COc1ccc(N2C(=O)CC(N3CCN(c4ccc(C(=O)c5cccnc5)cc4)CC3)C2=O)cc1 (centres unmarked) | -48.2%
5 | COC(=O)c1[nH]c(C)c(/C(O)=C2\C(=O)C(=O)N(CCN(C)C)C2c2cc(OC)ccc2OC)c1C (centres unmarked) | 13.6%
6 | OC(CNCc1ccc(F)cc1)(c1ccccc1)c1ccc(F)cc1 (centres unmarked) | -33.8%
7 | Oc1ccc(-c2[nH]ncc2-c2cccc3cccnc23)c(O)c1 | 32.1%
8 | Cc1ccc(/C(N)=N/OC(=O)CSc2ccccc2)cc1 | -5.49%
9 | Cc1csc(SCC(=O)NC2CCCCC2)n1 | -1.79%
10 | CCOc1ccc(NC(=O)c2cccc3c2C(=O)N(Cc2cccnc2)C3)cc1 | -22%
11 | Cc1ccc(Oc2ccc(NC(=O)Cn3ccsc3=N)cc2)cc1.Cl | -45.1%
12 | O=C(O)C(=O)O.O=C(c1ccccc1)c1ccc(OCC(O)CNCc2ccc(F)cc2)cc1 (centres unmarked) | -68.2%
13 | COc1ccc(S(=O)(=O)N(CC(=O)NCc2cccnc2)c2ccc(C)cc2)cc1OC | -10%
14 | Cc1ccccc1-c1nc(CN2CCC(C(=O)NCCCN3CCCC(C)C3)CC2)c(C)o1 (centres unmarked) | 28.6%
15 | Clc1cccc(Cl)c1OCCCCN1CCCCC1.O=C(O)C(=O)O | -40.8%
16 | COCCCNC(=O)CCc1c(C)nc2c(-c3ccc(F)cc3)c(C)nn2c1C | -38.5%
17 | O=C(CN1C(=O)NC2(CCc3ccccc32)C1=O)NCc1ccccc1Cl (centres unmarked) | 7.01%
18 | CC1=CC(C)(C)N(C(=O)c2ccccc2)c2ccccc21 | -8.02%
19 | Oc1c(C(c2cccs2)N2CCN(c3ccccc3)CC2)ccc2cccnc12 (centres unmarked) | 7.17%
20 | COc1ccc2c(c1)C(NS(=O)(=O)OCC(Cl)(Cl)Cl)CCC2 (centres unmarked) | -0.647%
21 | CCN1CCN(C(c2cccs2)C(C)NC(=O)c2ccccc2)CC1 (centres unmarked) | -1.79%

Row | SMILES | hERG current change (%, negative = inhibition) at 10uM
22 | CC1c2ccccc2SC(CCCN(C)C)c2ccccc21.O=C(O)/C=C\C(=O)O (centres unmarked) | -19.2%
23 | Cc1ccc(S(=O)(=O)Nc2ccc3nc(-c4cccn4C)[nH]c3c2)cc1 | -79.3%
24 | Cc1nc2c(C)cccc2c2c1CCS2 | 0.813%
25 | COc1ccc(-c2noc(COc3ccc(Cl)c(C)c3)n2)cc1 | 2.81%
26 | CCCCC(=O)Nc1ccc(C(=O)N2CCN(C)CC2)cc1 | 6.41%
27 | CC(C)Oc1cccc(C(=O)C2CCCN(Cc3ccc(Oc4ncccn4)cc3)C2)c1 (centres unmarked) | -62.6%
28 | COc1ccc(CCNC(=O)c2cc3c(=O)n4ccccc4nc3n(Cc3ccco3)c2=N)cc1OC | -76.6%
29 | CCCCc1nc(N2CCNCC2)c(C#N)c2c1CSC(C)(C)C2 | -64.7%
30 | OCC1(Cc2ccccc2)CCN(Cc2cnc(-c3ccc(Cl)cc3)nc2)CC1 | -47.1%
31 | COc1cccc(/C=N/n2c(-c3n[nH]c4c3CCC4)n[nH]c2=S)c1OC | 14.1%
32 | CC(=O)n1cc([C@@H]2C=C(C(=O)N3CCN(Cc4ccccc4)CC3)O[C@H](OCc3ccc(CO)cc3)C2)c2ccccc21 | -10.1%
33 | COc1ccc(-n2c(SC3CCOC3=O)nc3ccccc3c2=O)cc1OC (centres unmarked) | -4.64%
34 | CCSc1nnc(NC(=O)Cc2cc(OC)c(OC)c(OC)c2)s1 | 8.27%
35 | Cc1cccc(Nc2nc3c(S(=O)(=O)c4ccccc4)nnn3c3ccccc23)c1C | 12.6%
36 | N#CC1=C(Nc2ccccc2)SC=C(c2ccc(F)cc2)N=C1N1CCOCC1 | -10.8%
37 | Cc1nc2ccccc2c(=O)n1-c1ccc(F)cc1F | 3.52%
38 | C=CCn1c(SCc2ccc(C#N)cc2)nnc1-c1ccc(C)cc1 | -71.3%
39 | CC1(C)Cc2cccc(OCC(=O)N3CCN(S(=O)(=O)c4ccc(F)cc4)CC3)c2O1 | -21.6%
40 | CCOC(=O)C1(Cc2ccccc2)CCN(Cc2ccc3c(c2)OCCO3)CC1 | -33.1%
41 | CCCN(CCC)CCCNC(=O)c1cn(CC)c2ccc(S(=O)(=O)N3CCOCC3)cc2c1=O | 12.8%

— article PMC4336329 (PLoS ONE, 2015)
